These results are taken from PubChem BioAssay (Tox21).

Records with an inconclusive call do not appear. Entries that show only a call come without a potency. Values without a mark were called inactive. The source made the active and inactive calls. Calls come from the whole dose curve; as a rule, active = well fitted curve in the direction sought with a large enough effect in the repeat runs; inconclusive = weak or mixed curves; inactive = no such curve, though single readings can be large; an effect the other way counts as inactive or inconclusive.

A short description of the first experiment: qHTS RealTime-Glo MT Cell Viability Assay in HepG2 cells - 32 hour (AID 1224877). Note: nearly all actives have a fitted effect of over 55% in size. Particulars: RealTime-Glo luminescence; series mostly up to 76.8 µM. The method in brief:
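qHTS, HepG2, 600 cells/well, RealTime-Glo (NanoLuc + prosubstrate) added with cells; 5 h preincubation; DMSO compound addition; 37 C; luminescence at 0/8/16/24/32/40 h.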
For orientation: qHTS replaces the single test concentration by a dilution series.
Regarding `O=C(OCC(COC(=O)c1cccnc1)(COC(=O)c1cccnc1)COC(=O)c1cccnc1)c1cccnc1`, the outcome was inactive.

For the compound `CCOC(=O)c1ccc(OC(=O)CCCCCN=C(N)N)cc1`, the call was inactive.

As for `CC(C)(C)c1n[nH]c(=S)n(N)c1=O`, the compound was called inactive.

Take `CC(C)C(=O)OCCc1ccccc1`: the result was inactive.

Regarding `CC(=O)Nc1ccc(S(=O)(=O)Cl)cc1`, the result was inactive.

Consider `CCCCOC(=O)c1ccccc1`, for which the compound was classed as inactive.

`CCCCCCN`: the call was inactive.

Take `Cc1ccccc1OCC(O)CO` (centres undefined): the outcome was inactive.

In the case of `COC(=O)C1CC(=O)C(C(=O)OC)CC1=O` (centres undefined), the activity change, negative = cytotoxic is 12.6% [at 6.97 µM].

As for `BrCc1cccc(Oc2ccccc2)c1`, the call was inactive.

For the compound `Cc1cccc(OCC(O)CNC(C)(C)C)c1C` (centres undefined), the outcome was inactive.

With `OCCC(F)(F)C(F)(F)C(F)(F)C(F)(F)C(F)(F)C(F)(F)C(F)(F)C(F)(F)F`, the call was inactive.

A further experiment is described as follows: A CellTox Green Cytotoxicity Assay to monitor cytotoxicity in HepG2 cells - 24 hour (AID 1224878). Note: nearly all actives have a fitted effect of over 45% in size. Particulars: CellTox Green fluorescence; series mostly up to 76.8 µM. The gist of the method: (§1)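 Cytotoxicity was tracked as dead-cell DNA fluorescence in HepG2 cells treated with test compounds at 37 C; each time-point value comes from one kinetic series spanning 0, 8, 16, 24, 32 and 40 h.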
On to `OCCCCC(O)CO` (centres undefined), for which the result was inactive.

Turning to `CN(CCOc1ccc(NS(C)(=O)=O)cc1)CCc1ccc(NS(C)(=O)=O)cc1`, the result was inactive.

For the compound `C=CC(OCC)OCC`, the call was inactive.

As for `CCCCCCCCSCC`, the compound was classed as inactive.

As to `Cc1[nH]cnc1-c1ccc(Cl)cc1`, the result was inactive.

As for `c1ccc2c(c1)ccc1c3ccccc3ccc21`, the call was inactive.

For the compound `NS(=O)(=O)c1cc2c(cc1Cl)CN(C1CCCCC1)C2=O`, the result was inactive.

Take `Oc1cn2c(n1)Nc1ccc(Cl)c(Cl)c1C2`: the cytotoxicity was -5.44% [at 15.8 µM].

In the case of `CN1C(C)(C)CCCC1(C)C`, the compound was classed as inactive.

Regarding `C[Si](C)=O`, the cytotoxicity was -4.98% [at 6.97 µM].

As for `CCc1ccc(C=O)cc1`, the compound was classed as inactive.

As to `CC(=O)OC(C)OC(=O)C(C)c1ccc(-c2ccccc2)c(F)c1` (centres undefined), the compound was classed as inactive.

Regarding `COP(=O)(OC)OC(c1ccc(Cl)cc1)P(=O)(OC)OC` (centres undefined), the compound was classed as inactive.

Regarding `CCOCCOCCOCC`, the outcome was inactive.

For `CC1=C(C(=O)O)N2C(=O)[C@@H](NC(=O)[C@H](N)c3ccc(O)cc3)[C@H]2SC1`, the result was inactive.

In the case of `COc1ccc2c(c1OC)C(=O)O[C@@H]2[C@H]1c2c(cc3c(c2OC)OCO3)CCN1C`, the outcome was inactive.

For `CC(C)CC(=O)O`, the compound was called inactive.

Regarding `CC(COC(C)(C)C)OCCCO` (centres undefined), the outcome was inactive.

With `O=C(OCC(COC(=O)c1cccnc1)(COC(=O)c1cccnc1)COC(=O)c1cccnc1)c1cccnc1`, the result was inactive.

`CCOC(=O)c1ccc(OC(=O)CCCCCN=C(N)N)cc1`: the compound was called inactive.

Regarding `CC(C)(C)c1n[nH]c(=S)n(N)c1=O`, the outcome was inactive.

For the compound `CC(C)C(=O)OCCc1ccccc1`, the compound was classed as inactive.

Take `CC(=O)Nc1ccc(S(=O)(=O)Cl)cc1`: the compound was called inactive.

In the case of `CCCCOC(=O)c1ccccc1`, the call was inactive.

With `CCCCCCN`, the compound was classed as inactive.

For the compound `Cc1ccccc1OCC(O)CO` (centres undefined), the compound was called inactive.

For `COC(=O)C1CC(=O)C(C(=O)OC)CC1=O` (centres undefined), the cytotoxicity is -7.82% [at 6.97 µM].

Consider `Cc1cccc(OCC(O)CNC(C)(C)C)c1C` (centres undefined), for which the compound was classed as inactive.

For `OCCC(F)(F)C(F)(F)C(F)(F)C(F)(F)C(F)(F)C(F)(F)C(F)(F)C(F)(F)F`, the compound was called inactive.

The nature of a further experiment: A CellTox Green Cytotoxicity Assay to monitor cytotoxicity in HepG2 cells - 40 hour (AID 1224879). Note: nearly all actives have a fitted effect of over 40% in size. Particulars: CellTox Green fluorescence; series mostly up to 76.8 µM. The method in brief:
as §1
On to `OCCCCC(O)CO` (centres undefined), for which the Potency entry was “inactive”.

`Cc1cccc2nccnc12`: the Potency entry was “inactive”.

In the case of `CN(C)C(=O)CNC(=O)Cc1ccccc1`, the Potency entry is “inactive”.

On to `CN(CCOc1ccc(NS(C)(=O)=O)cc1)CCc1ccc(NS(C)(=O)=O)cc1`, for which the Potency entry is “inactive”.

With `C=CC(OCC)OCC`, the Potency entry is “inactive”.

In the case of `CCCCCCCCSCC`, the Potency entry was “inactive”.

As to `Cc1[nH]cnc1-c1ccc(Cl)cc1`, the Potency result was “inactive”.

As for `c1ccc2c(c1)ccc1c3ccccc3ccc21`, the Potency result was “inactive”.

`NS(=O)(=O)c1cc2c(cc1Cl)CN(C1CCCCC1)C2=O`: the Potency result is “inactive”.

For the compound `Oc1cn2c(n1)Nc1ccc(Cl)c(Cl)c1C2`, the cytotoxicity increase was -8.09% [at 15.8 µM].

Take `CCOC(=O)c1ncn2c1CN(C)C(=O)c1cc(F)ccc1-2`: the Potency result was “inactive”.

For the compound `CN1C(C)(C)CCCC1(C)C`, the Potency entry was “inactive”.

`C[Si](C)=O`: the cytotoxicity increase was -11.7% [at 6.97 µM].

In the case of `CCc1ccc(C=O)cc1`, the Potency result is “inactive”.

With `CC(=O)OC(C)OC(=O)C(C)c1ccc(-c2ccccc2)c(F)c1` (centres undefined), the Potency result is “inactive”.

For `COP(=O)(OC)OC(c1ccc(Cl)cc1)P(=O)(OC)OC` (centres undefined), the Potency entry is “inactive”.

Regarding `CCOCCOCCOCC`, the Potency entry was “inactive”.

For the compound `CC1=C(C(=O)O)N2C(=O)[C@@H](NC(=O)[C@H](N)c3ccc(O)cc3)[C@H]2SC1`, the Potency result was “inactive”.

In the case of `CC(C)CC(=O)O`, the Potency entry is “inactive”.

For the compound `CC(COC(C)(C)C)OCCCO` (centres undefined), the Potency entry is “inactive”.

`CC(C)CCCCOC(=O)c1ccccc1C(=O)OCCCCC(C)C`: the Potency entry is “inactive”.

For `CC(CO)c1ccccc1` (centres undefined), the Potency result is “inactive”.

For the compound `O=C(OCC(COC(=O)c1cccnc1)(COC(=O)c1cccnc1)COC(=O)c1cccnc1)c1cccnc1`, the Potency entry is “inactive”.

`CCOC(=O)c1ccc(OC(=O)CCCCCN=C(N)N)cc1`: the Potency entry was “inactive”.

For the compound `CC(C)(C)c1n[nH]c(=S)n(N)c1=O`, the Potency entry was “inactive”.

As for `CC(C)C(=O)OCCc1ccccc1`, the Potency result is “inactive”.

For `CC(=O)Nc1ccc(S(=O)(=O)Cl)cc1`, the Potency entry is “inactive”.

Turning to `CCCCOC(=O)c1ccccc1`, the Potency result was “inactive”.

With `CCCCCCN`, the Potency entry is “inactive”.

Take `Cc1ccccc1OCC(O)CO` (centres undefined): the Potency entry was “inactive”.

`COC(=O)C1CC(=O)C(C(=O)OC)CC1=O` (centres undefined): the cytotoxicity increase was -13.2% [at 6.97 µM].

As for `Cc1cccc(OCC(O)CNC(C)(C)C)c1C` (centres undefined), the Potency entry is “inactive”.

For the compound `OCCC(F)(F)C(F)(F)C(F)(F)C(F)(F)C(F)(F)C(F)(F)C(F)(F)C(F)(F)F`, the Potency result was “inactive”.
